Consider 40 molecules from PubChem BioAssay (NCI).

The structures appear in SMILES notation. The panel holds about 83,000 compounds, 20% with a hit somewhere; the sample as a whole holds those more often.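 Method: cells in 96-well plates; compound added at one concentration; 48 h incubation; percent growth measured; values under 10 scored active.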 Active and inactive are the calls of the source.

The assay relates to HL-60(TB) leukemia. In words: NCI-60 one-dose screen, 48 h (100 = growth as untreated, 0 = no growth, -100 = all killed). The following applies: 10 µM unless noted.
Consider `Cc1ccc(OCCOCCOCCOc2ccc(C)n(O)c2=S)c(=S)n1O`, for which the growth is 37.6% (inactive).

Regarding `CC/C(=C\c1ccc(OC)cc1)C(=O)c1ccc(OC)cc1`, the growth was 131% (inactive).

As to `CC(C)(C)c1ccc(S(=O)(=O)O)s1`, the growth was 82.5% (inactive).

With `COc1ccc(C2=NNC(c3sc(Cl)nc3Cl)C2)cc1` (stereo not given), the growth was 85.8% (inactive).

Consider `COC(=O)[C@]1(C)CCC[C@]2(C)c3ccc(C(C)C)cc3C(=O)[C@@H](Br)[C@@H]12`, for which the growth is 68.1% (inactive).

As to `CSC(SC)=C(C#N)c1nc2ccccc2s1`, the growth was 44.6% (inactive).

As for `NCCCCCNc1noc(Cc2c[nH]c3cc(Br)ccc23)n1`, the growth was -48.8% (active).

For `COCC(=O)NNc1[nH]c(-c2ccc(OC)cc2)cc1C#N`, the growth was 6.53% (active).

For the molecule `O=c1oc2ccc(F)cc2c(=O)n1-c1ccc(Cl)cc1F`, the growth is -45.3% (active).

For the molecule `N#CCc1cccc2ccccc12`, the growth is 90.6% (inactive).

As for `CCc1ccccc1C(=O)N(CC)CC`, the growth was 95.1% (inactive).

As for `COc1cccc(CNc2c3ccccc3nc3ccccc23)c1`, the growth was 40.9% (inactive).

In the case of `O=C(/C(=C/c1ccccc1)CN1CCCCC1)c1ccccc1`, the growth is -16.4% (active).

Consider `CN(C)C(=O)Nc1nc2cc(Cl)c(Cl)cc2[nH]1`, for which the growth was -29.9% (active).

With `Cc1cc(C(=O)/C=C/c2ccc[nH]2)ccc1-n1ccc(C(F)(F)F)n1`, the growth is -21% (active).

Turning to `S=C(Cc1ccccc1)N1CCN(c2ccccc2Cl)CC1`, the growth is 92.1% (inactive).

Take `CC(C)(C)n1cc(-c2ccnc(NCCCNS(=O)(=O)c3ccc(Cl)cc3)c2)c(-c2cccc(O)c2)n1`: the growth is -46.1% (active).

As to `COc1ccc(CNCCN2C(=O)c3ccc4c5c(ccc(c35)C2=O)C(=O)N(CCNCc2ccc(OC)cc2)C4=O)cc1`, the growth is -63.4% (active).

As to `CC(C)(C)OC(=O)c1ccc(NCc2cc(O)ccc2O)cc1`, the growth was -39.3% (active).

For `CCOC(=O)CC[C@H](NC(=O)c1ccc(N(C)Cc2cnc3nc(N)nc(N)c3n2)c2ccccc12)C(=O)OCC`, the growth is 20.7% (inactive).

With `Cc1cc(N/N=C/c2nc(-c3ccc(Cl)cc3)oc2C)c2cc(Cl)ccc2n1`, the growth was 8.08% (active).

As to `COc1ccc(CN2c3ccccc3Sc3ccccc32)c(C(F)(F)F)c1`, the growth is 23.7% (inactive).

With `O=C(Nc1ccccc1-c1nc2ccccc2c(=O)[nH]1)c1cc2ccccc2[nH]1`, the growth is 65.5% (inactive).

For `NS(=O)(=O)c1ccc(N/C=C/C(=O)c2cc3ccccc3oc2=O)cc1`, the growth was 100% (inactive).

Consider `CC(C)NC(=O)OCc1c(COC(=O)NC(C)C)c(-c2ccc(Cl)cc2)n2c1CCC2`, for which the growth is 43.9% (inactive).

As for `C=C1C(=O)O[C@H]2[C@H]1CC/C(COC(=O)/C=C\C(=O)NCc1ccc(Cn3c(=O)sn(-c4ccc(C#N)cc4)c3=O)cc1)=C\CC[C@@]1(C)O[C@@H]21`, the growth was -40.3% (active).

Turning to `COc1cccc(-c2nn(-c3ccccc3)cc2-c2ccnc(NCCCNS(=O)(=O)c3ccc(C(F)(F)F)cc3)c2)c1`, the growth is 12.4% (inactive).

With `COc1cc(C2C=C(c3ccc(C)cc3)Nc3nc(SC)[nH]c(=O)c32)ccc1Oc1ccnc2cc(Cl)ccc12` (stereo not given), the growth was 104% (inactive).

For `O=Nc1ccc(O)c(=O)cc1`, the growth was 4.36% (active).

On to `OC(CN1CCCC2CCCCC21)c1cc2ccccc2c2ccccc12` (stereo not given), for which the growth was 84.9% (inactive).

Turning to `O=P(O)(O)OCC1OC(n2cnc3c(NCc4ccco4)ncnc32)C(O)C1O` (stereo not given), the growth was -6.93% (active).

As to `NC(CCl)=NCC12CC3CC(CC(C3)C1)C2`, the growth was -30.2% (active).

Consider `CCOC(=O)c1ccc2n1CCCc1cnc(NC(C)=O)nc1-2`, for which the growth is 109% (inactive).

For `Cc1[nH]c(C(=O)Nc2cccc(OC3CCNCC3)c2)c(Cl)c1Cl`, the growth was 54.9% (inactive).

For the molecule `COc1ccc(/C=C2\Oc3cc(OCCN4CCCC4)ccc3C2=O)c(OC)c1`, the growth is 75.6% (inactive).

Regarding `Nc1ccc2ccc(NS(=O)(=O)N3CCCCC3)cc2c1`, the growth is 2.41% (active).

With `COC(=O)Nc1nc2ccc(C(=O)c3ccc(N(C)C4COC4)cc3)cc2[nH]1`, the growth is -28.8% (active).

As for `COC(=O)CCC1=C(C)/C(=C/c2[nH]c(-c3ccc[nH]3)cc2OC)N=C1C`, the growth was -23.3% (active).

`O=S(=O)(NCCNc1nccc(-c2c(-c3ccc(F)c(O)c3)nc3sccn23)n1)c1ccc(Cl)cc1`: the growth is -26.9% (active).

With `Cc1nc(Nc2cccnc2)sc1C(=O)/C=C/c1ccc(Cl)cc1`, the growth is -4.8% (active).
